Assay results reported in PubChem BioAssay (NCATS).

assay: qHTS drug screen for cell cycle checkpoint inhibitors in PARPi-resistant BRCA-mutant ovarian cancer cell lines. (AID 1963452); conditions: PEO1/OlaR viability, CellTiter-Glo luminescence, 96 h; measured here: PEO4 Z-AUC; stronger effect = lower value
Summary of the method: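 PEO1, PEO4 and PEO1/OlaR ovarian cancer cells, 600 per well, exposed 96 h at 37C to a dilution series. Viability read by CellTiter-Glo luminescence, normalized to DMSO and empty wells; activity summarized as Z-AUC.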

Compound	Z-AUC
Nc1ncnc2c1nc(Cl)n2[C@@H]1O[C@H](CO)[C@@H](O)[C@@H]1O	-0.377
COCCOc1nc(-c2ccc(Cl)c(Cl)c2)n(-c2ccc(NC(=O)CCl)cc2)n1	-0.069
CCOC(CN1C(=O)[C@](CC(=O)Nc2ccc(C)cc2)(NC(=O)Nc2ccc(C)cc2)c2ccccc21)OCC	1.28
CN(C)Cc1ccc(-c2nc3cccc4c3n2CCNC4=O)cc1	0.475
Clc1ccc(C(c2ccc(Cl)cc2)n2cc[n+](CC(OCc3ccc(Cl)cc3Cl)c3ccc(Cl)cc3Cl)c2)cc1 (stereo not drawn)	-0.455
O=c1c(-c2ccc(O)cc2)coc2cc(O)ccc12	1.78
CCNc1cc(NC2CCC(O)CC2)nc(Nc2ccc3c(ccn3Cc3ccccc3)c2)n1 (stereo not drawn)	0.72
Oc1ccc(C2CCN(c3ccnc4ccccc34)CC2)cc1O	0.401
COc1cc2ncnc(-n3nc(-c4ccccn4)nc3N)c2cc1OC	0.697
c1ccc2c(Cc3c[nH]c4ccccc34)c[nH]c2c1	-0.359
NS(=O)(=O)c1cccc2c1C(=O)c1cccc(O)c1C2=O	-1.74
O=C(CCN1CCN(C(=O)OCc2cc(Cl)cc(Cl)c2)CC1)c1ccc2[nH]c(=O)oc2c1	0.591
C[C@]12CCC3c4ccc(O)cc4CCC3C1CCC2=O (stereo partly drawn)	1.78
Cc1ccc(C(=O)Nc2cccc(C(F)(F)F)c2)cc1Nc1nc(-c2cccnc2)nc2c1cnn2C	0.562
Oc1ccc(C2=Cc3ccc(O)cc3OC2)cc1	-0.812
N#CC1(c2ccc(NC(=O)c3cccnc3NCc3ccncc3)cc2)CCCC1	1.27
CCS(=O)(=O)N1CC(CC#N)(n2cc(-c3ncnc4[nH]ccc34)cn2)C1	0.44
CCOC(=O)C1=C(N)Oc2ccc(Br)cc2C1C(C#N)C(=O)OCC (stereo not drawn)	1.22
COc1ncc(-c2ccc3nccc(-c4ccnnc4)c3c2)cc1NS(=O)(=O)c1ccc(F)cc1F	-1.99

Compound	Z-AUC
COc1cc(N2CCC(N3CCN(C)CC3)CC2)ccc1Nc1ncnc(Nc2ccccc2S(=O)(=O)C(C)C)n1	0.238
O=C(Nc1ccccc1Br)N[C@@H]1CCN(c2ccc(C(F)(F)F)cn2)C1	0.446
CN1CCN(CCOc2cc(OC3CCOCC3)c3c(Nc4c(Cl)ccc5c4OCO5)ncnc3c2)CC1	1.23
O=C(N[C@@H](c1ccccc1)[C@@H]1CCCCN1)c1cccc(C(F)(F)F)c1Cl	0.741
CNC1CCC(N(Cc2cccc(-c3ccncc3)c2)C(=O)c2sc3c(F)ccc(F)c3c2Cl)CC1 (stereo not drawn)	-1.33
Cc1ccc(C(C)(O)c2nc3ccccc3s2)c(C)c1 (stereo not drawn)	0.368
NC(=O)c1ccc2nc(-c3ccc(Oc4ccc(Cl)cc4)cc3)[nH]c2c1	-1.18
COc1cc(NC(=O)c2ccc(-c3ccc(Cl)cc3)o2)cc(OC)c1	-0.303
c1cc(-c2sc(-c3ccncc3)c(-c3ccncc3)c2-c2ccncc2)ccn1	1.03
Cc1ccc(/C=N/NC(=O)c2ccccc2Oc2ccccc2)o1	0.656
CC(C)(C(=O)NCC(F)(F)C(F)(F)F)C(=O)N[C@@H]1C(=O)Nc2ccccc2-c2ccccc21	0.383
COc1ccc2c(Oc3ccc(NC(=O)c4c(C)n(CC(C)(C)O)n(-c5ccccc5)c4=O)nc3)ccnc2c1	-0.433
Cc1c(NC(=O)c2ccc(C(C)(C)C)cc2)cccc1-c1cn(C)c(=O)c(Nc2ccc(C(=O)N3CCOCC3)cc2)n1	0.879
Cc1nc(N)sc1-c1ccnc(Nc2ccc(N3CCOCC3)cc2)n1	-0.545
CC[C@@]1(O)C[C@H](O[C@H]2C[C@H](N(C)C)[C@H](O[C@H]3C[C@H](O)[C@H](O[C@H]4CCC(=O)[C@H](C)O4)[C@H](C)O3)[C@H](C)O2)c2c(cc3c(c2O)C(=O)c2c(O)cccc2C3=O)[C@@H]1C(=O)OC	-0.946
COc1ccc(-c2coc3cc(O)cc(O)c3c2=O)cc1	1.85
N#Cc1ccc(NC(=O)Nc2ccccc2Br)c2n[nH]nc12	1.04
COc1cccc([C@@H](C)NCCCc2ccccc2Cl)c1	0.597
Cc1ccc(F)c(NC(=O)Nc2ccc(-c3cccc4[nH]nc(N)c34)cc2)c1	1.16
